In PubChem BioAssay (NCATS):
Inconclusive results are not listed. The source made the active and inactive calls. Unless noted, the call rests on the fitted dose curve; in most records, active means well fitted curve in the direction sought with a large enough effect; inconclusive means small, poorly fitted or top-dose-only effect, or another doubt; inactive means no such curve, though single readings can be large; an effect the other way counts as inactive or inconclusive.

Key:
[1] = Cell Viability - SH-SY5Y (AID 544); details: SH-SY5Y neuroblastoma cell viability; viability change, negative = cytotoxic: at 92.2 µM (top of the series);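 further: cells exposed to compound for 40 hours; nearly all actives have a fitted effect of over 55% in size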; further: potency means the concentration at half of the fitted maximal effect;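 on viability change, negative = cytotoxic: 0% = DMSO alone and -100% = 100 µM tamoxifen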
How it was run: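 SH-SY5Y human neuroblastoma cells (1500/well) incubated 5 h, then compound-treated 40 h at 37 °C in complete medium. Viability read as intracellular ATP by CellTiter-Glo luminescence after 20 min; AC50 from Hill-equation fits of qHTS concentration-response.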

[2] = Cell Viability - Renal Proximal Tubule (AID 545); details: renal proximal tubule cells viability, primary cells of rat origin; activity change, negative = cytotoxicity: at 91.7 µM (top of the series);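 further: cells exposed to compound for 40 hours; 0% = DMSO only and -100% = 100 µM tamoxifen; nearly all actives have a fitted effect of over 40% in size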
How it was run: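 Luminescent ATP signal (CellTiter-Glo) served as the viability read-out after 40 hr compound exposure of freshly isolated rat proximal tubule cells at 37 °C. Concentration-dependent ATP loss was fitted with the Hill equation to give AC50.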

[3] = Cell Viability - LYMP2-001 (AID 921);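 further: 0% = DMSO only and full inhibition = tetraoctylammonium bromide control wells; nearly all actives have a fitted effect of over 70% in size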
How it was run: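 Steps: seed 2500 lymphoblastoid cells/well; 5 hr, 37 C; add compound; 24 hr, 37 C; CellTiter-Glo reagent, 30 min room temperature; read luminescence. Concentration-response modeled by Hill equation for AC50.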

[4] = MultiTox-Fluor Cytotoxicity Assay - LYMP1-001 - Live Cells (AID 947);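 further: 0% = DMSO only and full inhibition = tetraoctylammonium bromide control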
[5] = Cell Viability - LYMP2-005 (AID 967);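 further: plate controls were DMSO only for no effect and 92 µM tetraoctylammonium bromide control for full effect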
How it was run: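 Acute cytotoxicity is scored as a concentration-dependent drop in intracellular ATP in human lymphoblastoid LYMP2-005 cells after 24 h compound treatment. ATP is quantified by luciferase luminescence, and AC50 is derived by Hill-equation modelling.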

[6] = Cell Viability - LYMP2-017 (AID 972); further: on the % scale 0 is the no-effect control and ±100 the full control effect; nearly all actives have a fitted effect of over 55% in size
How it was run: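 LYMP2-017 human lymphoblastoid cells (2500/well) settled 5 hr at 37 C, then exposed to compound 24 hr at 37 C in complete medium. Viability taken as intracellular ATP by CellTiter-Glo luminescence after 30 min at RT; AC50 from Hill fits.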

[7] = Cell Viability - LYMP2-019 (AID 973);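 further: 0% = DMSO alone and full effect = 92 µM tetraoctylammonium bromide; nearly all actives have a fitted effect of over 55% in size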
How it was run: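 Human lymphoblastoid LYMP2-019 cells (2500/well) preincubated 5 h at 37 C, then treated 24 h at 37 C in complete medium. Viability by CellTiter-Glo ATP luminescence after 30 min at room temperature; AC50 from Hill fits.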

[8] = Cell Viability - LYMP2-021 (AID 974);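 further: compound exposure lasts 24 hours at 37 °C; nearly all actives have a fitted effect of over 55% in size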; further: potency means the concentration at half of the fitted maximal effect; on activity change, negative = cytotoxicity: on the % scale 0 is the no-effect control and ±100 the full control effect
How it was run: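 Human lymphoblastoid LYMP2-021 cells, 2500/well in complete medium, treated 24 hours at 37 C. Intracellular ATP by CellTiter-Glo luminescence (30 min, RT); AC50 from Hill fits of concentration-response.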

[9] = Cell Viability - LYMP2-006 (AID 978); further: on the % scale 0 is the no-effect control and ±100 the full control effect; nearly all actives have a fitted effect of over 60% in size
How it was run: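 Cells are seeded at 2500 per well and rested 5 hr at 37 C. Compounds are added across a concentration series for 24 hr at 37 C, after which ATP is quantified by luciferase luminescence.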

[10] = Cell Viability - LYMP2-010 (AID 981); further: nearly all actives have a fitted effect of over 55% in size; further: potency means the concentration at half of the fitted maximal effect
How it was run: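 Human lymphoblastoid LYMP2-010 cells (2500/well) treated 24 h at 37 C in complete medium; viability read as intracellular ATP by CellTiter-Glo luminescence. AC50 from Hill fits of concentration-response data; tetraoctylammonium bromide positive control.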

[11] = Cell Viability - LYMP2-012 (AID 982)
[12] = Cell Viability - LYMP2-024 (AID 988);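 further: plate controls were DMSO only for no effect and 92 µM tetraoctylammonium bromide for full effect; nearly all actives have a fitted effect of over 60% in size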
How it was run: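 Human lymphoblastoid LYMP2-024 cells (2500/well) rested 5 hr, then treated with compound for 24 hr at 37 C in complete medium. Viability was measured as intracellular ATP by CellTiter-Glo luminescence. AC50 values came from Hill-equation fits.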

[13] = biological target: Glucocorticoid receptor (Homo sapiens) (UniProt P04150); assay: qHTS assay for small molecule agonists of glucocorticoid receptor signaling (AID 588532; active means well fitted curve in the direction sought with a large enough effect in the signal ratio, with a control signal flat; the % refers to the signal ratio;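 further: 100% = dexamethasone at 0.1 µM and 0% = DMSO only wells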); details: HeLa MMTV-bla, beta-lactamase ratio, agonist, 18 h; stronger effect = higher value; percent of dexamethasone control, DMSO zero
How it was run: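 Agonist-mode qHTS: GRE-driven beta-lactamase in HeLa cells exposed 18 h to titrated compounds (up to 92 uM), then CCF4 ratio read after 2 h at RT; Hill-fitted EC50, efficacy relative to 0.1 uM dexamethasone.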

[14] = qHTS assay for small molecule agonists of retinoid X receptor alpha signaling (AID 588544; calls by dose curve;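 on activation: 0% = DMSO basal wells and 100% = reference agonist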); details: HEK293T RXRa-UAS-bla, beta-lactamase reporter, 18 h; 530 nm emission
[15] = biological target: Retinoic acid receptor RXR-alpha (Homo sapiens) (UniProt P19793); assay: as above
[16] = biological target: Thyroid hormone receptor beta (Homo sapiens) (UniProt P10828); assay: qHTS assay for small molecule agonists of thyroid hormone receptor beta signaling (AID 588545; calls by dose curve;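 further: 0% = DMSO only and 100% = 10 nM T3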)
How it was run: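 Stimulation of a TR-driven beta-lactamase reporter was quantified in GripTite HEK 293 cells. Compound series ran for 18 hrs; curves were normalized to T3 and DMSO controls and fitted to yield EC50.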

[17] = qHTS assay for small molecule activators of the p53 signaling pathway (AID 651743; active means well fitted activation curve with a large enough effect in the signal ratio, not every such curve was filed as active; the % refers to the signal ratio; further: % of control where 0% means no effect); details: HCT-116 p53RE-bla, beta-lactamase FRET ratio, 16 h; activation: stronger effect = higher value
How it was run: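 Read-out is fluorescence intensity from the LiveBLAzer B/G FRET substrate, added for 2 hours at room temperature after HCT-116 p53RE-bla cells had been incubated with compounds for 16 hours at 37 C.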

[18] = qHTS assay for small molecule agonists of the antioxidant response element (ARE) signaling pathway measured by Nrf2-dependant transcriptional activity (AID 720636; active means well fitted curve in the direction sought with a large enough effect in the repeat runs; an effect the other way counts as inactive or inconclusive;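 further: HepG2 cells with an ARE-driven luciferase reporter; % of control where 0% means no effect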)
How it was run: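 Cells: ARE-luc HepG2 with Nrf2-responsive luciferase. Medium contained 1% dialyzed FBS. Compound exposure lasted 16 hr at 37 C and 5% CO2, followed by ONE-Glo luciferase detection.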

[19] = qHTS assay for small molecule disruptors of the mitochondrial membrane potential - 1 hr assay (AID 651754; calls by dose curve; further: on the % scale 0 is the no-effect control and ±100 the full control effect; nearly all actives have a fitted effect of over 35% in size)
How it was run: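 HepG2 cells, attached overnight, were exposed to compound for 1 hr at 37C, then stained 30 min with a potentiometric dye. Ratio of red aggregate (590nm) to green monomer (535nm) fluorescence reports membrane potential; collapse shifts signal toward green.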

[20] = qHTS assay for small molecule disruptors of the mitochondrial membrane potential - 5 hr assay (AID 651755; calls by dose curve; further: on the % scale 0 is the no-effect control and ±100 the full control effect; nearly all actives have a fitted effect of over 40% in size)
How it was run: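 HepG2, 2,000 cells/well, overnight attach; cpd or DMSO 5 hr, 37C/5% CO2; Mito-MPS 30 min 37C; fluor 490/535 + 540/590 nm.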

Chain of Glucocorticoid receptor (Homo sapiens) (P04150 whole entry, looked up): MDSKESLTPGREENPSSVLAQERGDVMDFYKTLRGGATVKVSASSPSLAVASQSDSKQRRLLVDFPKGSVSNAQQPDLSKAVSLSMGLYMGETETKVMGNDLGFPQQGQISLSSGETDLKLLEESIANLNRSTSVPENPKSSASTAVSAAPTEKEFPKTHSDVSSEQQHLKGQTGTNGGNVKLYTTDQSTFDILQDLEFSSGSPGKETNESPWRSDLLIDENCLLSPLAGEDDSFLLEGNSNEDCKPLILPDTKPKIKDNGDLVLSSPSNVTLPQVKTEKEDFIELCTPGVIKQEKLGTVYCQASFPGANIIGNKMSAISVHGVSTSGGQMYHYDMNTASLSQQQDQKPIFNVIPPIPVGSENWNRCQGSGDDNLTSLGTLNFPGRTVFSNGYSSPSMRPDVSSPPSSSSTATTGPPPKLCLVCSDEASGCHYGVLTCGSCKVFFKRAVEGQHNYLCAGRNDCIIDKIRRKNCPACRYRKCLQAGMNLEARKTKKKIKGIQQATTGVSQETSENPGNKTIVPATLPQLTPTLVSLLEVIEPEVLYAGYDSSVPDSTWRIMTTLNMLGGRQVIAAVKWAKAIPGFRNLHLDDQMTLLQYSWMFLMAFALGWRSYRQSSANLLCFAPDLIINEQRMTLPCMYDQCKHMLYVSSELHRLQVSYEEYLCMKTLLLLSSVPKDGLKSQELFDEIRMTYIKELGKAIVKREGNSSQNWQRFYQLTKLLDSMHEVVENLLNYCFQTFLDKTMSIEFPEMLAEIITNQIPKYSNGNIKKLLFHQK
Chain of Retinoic acid receptor RXR-alpha (Homo sapiens) (P19793 whole entry, looked up): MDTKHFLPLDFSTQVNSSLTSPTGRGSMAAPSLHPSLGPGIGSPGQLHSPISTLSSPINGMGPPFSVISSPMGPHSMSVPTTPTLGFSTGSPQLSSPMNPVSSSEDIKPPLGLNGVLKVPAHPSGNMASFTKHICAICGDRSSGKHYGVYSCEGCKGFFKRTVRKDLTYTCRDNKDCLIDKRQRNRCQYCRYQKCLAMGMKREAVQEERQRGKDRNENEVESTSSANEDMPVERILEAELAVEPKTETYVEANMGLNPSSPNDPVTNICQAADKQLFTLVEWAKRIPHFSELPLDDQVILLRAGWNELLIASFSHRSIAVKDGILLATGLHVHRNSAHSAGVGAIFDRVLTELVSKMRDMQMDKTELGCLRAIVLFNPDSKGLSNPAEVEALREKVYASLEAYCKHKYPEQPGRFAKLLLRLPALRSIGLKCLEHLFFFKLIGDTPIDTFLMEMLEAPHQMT
Chain of Thyroid hormone receptor beta (Homo sapiens) (P10828 whole entry, looked up): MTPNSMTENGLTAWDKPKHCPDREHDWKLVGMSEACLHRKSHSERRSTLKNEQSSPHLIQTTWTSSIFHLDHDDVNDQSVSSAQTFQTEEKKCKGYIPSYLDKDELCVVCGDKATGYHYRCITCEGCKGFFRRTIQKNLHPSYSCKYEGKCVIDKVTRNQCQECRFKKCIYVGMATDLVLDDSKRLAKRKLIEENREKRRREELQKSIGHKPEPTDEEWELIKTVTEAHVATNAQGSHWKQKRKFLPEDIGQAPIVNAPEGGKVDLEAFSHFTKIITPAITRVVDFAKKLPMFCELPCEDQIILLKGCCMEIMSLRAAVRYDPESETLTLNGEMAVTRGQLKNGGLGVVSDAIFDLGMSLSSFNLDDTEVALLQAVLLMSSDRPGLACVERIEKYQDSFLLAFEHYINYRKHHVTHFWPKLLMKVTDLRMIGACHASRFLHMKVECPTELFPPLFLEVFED

CC(C)COC(=O)COc1cc(Cl)c(Cl)cc1Cl
inactive: Potency [1] | Potency [2] | Potency [3] | Potency [4] | Potency [5] | Potency [6] | Potency [7] | Potency [8] | Potency [9] | Potency [10] | Potency [11] | Potency [12] | activation [13] -3.56% | Potency [15] | Potency [16] | activation [17] -1.51% | Potency [18]
-5.32%: max response [14]

CCOc1ccc2nc(N)sc2c1
inactive: Potency [1] | Potency [2] | Potency [3] | Potency [4] | Potency [5] | Potency [6] | Potency [7] | Potency [8] | Potency [9] | Potency [10] | Potency [11] | Potency [12] | activation [13] -9.89% | Potency [15] | Potency [16] | activation [17] -1.71%
1.63%: max response [14]

Brc1ccc(-c2ccccc2)cc1
inactive: Potency [1] | Potency [2] | Potency [3] | Potency [4] | Potency [5] | Potency [6] | Potency [7] | Potency [8] | Potency [9] | Potency [10] | Potency [11] | Potency [12] | activation [13] -2.59% | Potency [15] | Potency [16] | activation [17] -2.65% | Potency [18]
4.33%: max response [14]

O=CC(=O)c1ccccc1
inactive: Potency [1] | Potency [2] | Potency [4] | Potency [5] | Potency [7] | Potency [10] | Potency [11] | activation [13] -5.46% | Potency [15] | activation [17] -5.31% | Potency [19] | Potency [20] | Potency [18]
-0.232%: max response [14]

O=C(OCC1CO1)C1CCCCC1C(=O)OCC1CO1 (configuration not stated)
inactive: Potency [2] | Potency [4] | activation [13] 2.8% | Potency [19] | Potency [20]
active: Potency [1] 25.1 µM | Potency [8] 50.1 µM | Potency [10] 50.1 µM

Nc1ccc(-c2ccc(N)c(O)c2)cc1O
inactive: Potency [2] | Potency [4] | Potency [9] | activation [13] 0.0418% | activation [17] 2.61% | Potency [19] | Potency [18]

c1ccc2ncccc2c1
inactive: Potency [1] | Potency [2] | Potency [3] | Potency [4] | Potency [5] | Potency [6] | Potency [7] | Potency [8] | Potency [9] | Potency [10] | Potency [11] | Potency [12] | activation [13] -12.1% | Potency [15] | Potency [16] | activation [17] -4.75% | Potency [19] | Potency [20] | Potency [18]
5.03%: max response [14]

c1cc2c3c(c1)ccc1cccc(c13)C2
-13.6%: max response [14]
inactive: Potency [1] | Potency [2] | Potency [3] | Potency [4] | Potency [5] | Potency [6] | Potency [7] | Potency [8] | Potency [9] | Potency [10] | Potency [11] | Potency [12] | activation [13] -6.79% | Potency [15] | Potency [16] | activation [17] -4.21% | Potency [19] | Potency [20] | Potency [18]
